Data reported in paper PMC8222333, “AsCas12a ultra nuclease facilitates the rapid generation of therapeutic cell medicines”.

B1: ACGC (dsDNA)
DNA 1: GCTATCTAGTGCTCAGTACGCACTGACGCAGGAAACTTCTGGCAGGACCAGGTCATGAGATCGGAAGAGCACACGTCTGAACTCCAGTCA
DNA 2: TGACTGGAGTTCAGACGTGTGCTCTTCCGATCTCATGACCTGGTCCTGCCAGAAGTTTCCTGCGTCAGTGCGTACTGAGCACTAGATAGC
RNA: AAUUUCUACUCUUGUAGAUAGGAAACUUCUGGCAGGACC
B2: GTAC (dsDNA)
DNA 1: GCTATCTAGTGCTCAGTACGCACTGGTACAGGAAACTTCTGGCAGGACCAGGTCATGAGATCGGAAGAGCACACGTCTGAACTCCAGTCA
DNA 2: TGACTGGAGTTCAGACGTGTGCTCTTCCGATCTCATGACCTGGTCCTGCCAGAAGTTTCCTGTACCAGTGCGTACTGAGCACTAGATAGC
RNA: AAUUUCUACUCUUGUAGAUAGGAAACUUCUGGCAGGACC
B3: GCGG (dsDNA)
DNA 1: GCTATCTAGTGCTCAGTACGCACTGGCGGAGGAAACTTCTGGCAGGACCAGGTCATGAGATCGGAAGAGCACACGTCTGAACTCCAGTCA
DNA 2: TGACTGGAGTTCAGACGTGTGCTCTTCCGATCTCATGACCTGGTCCTGCCAGAAGTTTCCTCCGCCAGTGCGTACTGAGCACTAGATAGC
RNA: AAUUUCUACUCUUGUAGAUAGGAAACUUCUGGCAGGACC

These binders were tested against d-enCas12a (Acidaminococcus sp., UniProt U2UMQ6 1-1307, E174R;S542R;K548R;D908A;E993A;D1235A) (assay: Spec-seq (native PAGE EMSA with sequencing of bound and unbound); 25 mM Tris-HCl pH 7.4, 150 mM KCl, 5 mM MgCl2, 10% glycerol, 1 mM DTT, 40 ng/uL salmon sperm DNA; 400 nM Cas12a, 480 nM crRNA, 50 nM library, 37 C 1 h; native PAGE at room temperature; high values mean tight binding). Settings: protein: recombinant.
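Further: relative affinity from the bound to unbound sequence frequency ratio in Spec-seq.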

Row | Binder | binding signal
1 | B1 | -5.66 lnKA
2 | B2 | -5 lnKA
3 | B3 | -5.85 lnKA

Each binder was assayed against d-enCas12a-Ultra (Acidaminococcus sp., UniProt U2UMQ6 1-1307, E174R;S542R;K548R;M537R;F870L;D908A;E993A;D1235A) in the same assay as above. Settings: protein: recombinant.

Row | Binder | binding signal
4 | B1 | -3.42 lnKA
5 | B2 | -1.95 lnKA
6 | B3 | -3.63 lnKA
